# Screens: PubChem, National Center for Advancing Translational Sciences (NCATS)
# Shown is part of a subset that was picked to be rich in hits.
# Pf Dd2 inh: qHTS Primary assay for Inhibitors of Plasmodium falciparum Dd2 growth in vitro. P. falciparum Dd2 growth, SYBR Green, 72 h. Potency, µM (highest dose often 28.9 µM), for the others: top-dose activity, negative = inhibition, hits mostly inhibitors. 120,000 compounds, 4.3% hits; active = well fitted inhibition curve with a large enough effect;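 also: plate controls were DMSO vehicle for no effect and reference drug for full effect; nearly all actives have a fitted effect of over 65% in size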
#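 Infected erythrocytes (Dd2, 0.3% parasitemia, 2.5% hematocrit final) are added to compound in RPMI-1640/Albumax II medium, grown 72 h at 37C in low oxygen, then lysed with saponin/Triton-X containing SYBR Green and read by fluorescence.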
# Active calls of the source: *; i = inactive; [ ] = another dose, or the depositor's remark. Potency is read from the fitted curve at half-maximal effect.
SMILES,Pf Dd2 inh
CCCCN(CC)CCCNC(=O)c1cn(CC(C)C)c(=O)c2c1c1ccccc1n2C,7.1µM*
CN1C(=O)C(CC(=O)NCCCN2CCc3ccccc3C2)=C2CCCCC21 (centres undefined),-22%
CCOc1ccc(-c2cc3nc(C4CCN(C(=O)OC(C)(C)C)CC4)c(C(=O)Nc4ccc(C)c(F)c4)cn3n2)cc1,7.1µM*
CCS(=O)(=O)Nc1ccc(C(=O)N[C@H]2C[C@@H](C(=O)OC)N(C)C2)cc1,14%
Cc1cnc(C(=O)N2CCC(N3C[C@H](O)C[C@H]3C(=O)NC3CCCCC3)CC2)cn1,10%
Cc1cccc(C(=O)N2CCC(N3C(=O)C4(CCCCC4)C3c3ccncc3)CC2)c1 (centres undefined),6.3µM*
CN1Cc2ccccc2NC(=O)C12CCNC2 (centres undefined),10%[44.1 µM]
CCOC(=O)c1cnc2ccc(OC)cc2c1NCCc1ccccc1,4µM*
Cc1cc(CNC(=O)[C@@H]2CCC[C@@H](NCc3cccnc3)CN(C)C(=O)C2)no1,-21%[44.1 µM]
Fc1ccc(C2=CC(c3ccc(F)cc3)n3c(nc4ccccc43)N2)cc1 (centres undefined),67%
CCOc1ccc(NC(=O)Cn2cc(C(=O)c3ccccc3)c3ccccc32)cc1,26%
CN(C)c1cccc(C(=O)N2CCNc3cnc(Nc4cccc(C(F)(F)F)c4)nc3C2)c1,7.9µM*
NCCCC(=O)N1CCCCC1c1nnc2n1CCNC2 (centres undefined),-13%
COc1ccc(-c2nc(C(C)C)nc3c2CN([S+](=O)([O-])c2cccc(OC)c2)CC3)cc1,i
O=C(N[C@H]1CCOC[C@H]1C1CCOCC1)c1cnc(CN2CCCC2)s1,-13%
COCC1CN(C2CCC2)CC12CCN(C(=O)c1cccc(C)c1)CC2 (centres undefined),8.9µM*
CC(C)CCN(C1CCOCC1)C1CCN(Cc2ccc[nH]2)CC1,3.2µM*
CN(CCC1(O)CCCC1)C(=O)C1CCC(=O)N(Cc2ccccc2F)C1 (centres undefined),-13%
O=C(c1ccc[nH]c1=O)N1C[C@@H](COCC2CC2)[C@H](c2ccccn2)C1,3%
CN(Cc1cc(-c2cccs2)n[nH]1)C[C@@H]1CCCN2CCCC[C@H]12,7.1µM*
CCc1cccc(NC(=O)CC2CCCN(c3cn[nH]c(=O)c3)C2)c1 (centres undefined),7%
COc1ccc(-n2nc3n(c2=O)CCN(Cc2ccc(N(C)C)cc2)C3)cc1,-10%
CCOc1cc2c(cc1OCC)C(CC(=O)OC)N(C(=O)Nc1cc(C)cc(C)c1)CC2 (centres undefined),20%
N#Cc1ccc(CN2CCCC3(COc4ccccc4C(=O)N3)C2)cc1 (centres undefined),-24%
COC(=O)[C@@H]1Cc2c([nH]c3ccccc23)[C@@H]2C[C@@H](NCCNC(C)=O)C[C@@H](c3ccc(F)c(F)c3)N12,0%
SMILES,Pf Dd2 inh
COC(=O)c1c(NC(=O)c2ccc(C(C)(C)C)cc2)sc2c1CCC(C)C2 (centres undefined),30%
CS(=O)(=O)N1CCC(CC(=O)N2CCCC2)C1 (centres undefined),-9%
COc1ccc(NC(=O)C2(C)CCc3cnc(N4CCOCC4)nc32)cn1 (centres undefined),-14%[44.1 µM]
O=C(Nc1cccc(C(F)(F)F)c1)Nc1ccc2snnc2c1,1.1µM*
COc1ccc(C(=O)Nc2nc3n(n2)C(c2ccccc2)C=C(c2ccccc2)N3)cc1 (centres undefined),i
COc1ccc(C2C=C(c3ccccc3)Nc3nc(NC(=O)/C=C/c4ccc(Cl)cc4)nn32)cc1 (centres undefined),10µM*
CN1c2cc(C(=O)Nc3ccc(Br)cc3)ccc2C(=O)N2CCCCCC21 (centres undefined),-21%
O=C(c1ccc2c(c1)N(Cc1ccc(Cl)cc1)C(=O)c1ccccc1S2(=O)=O)N1CCc2ccccc21,i
COc1ccccc1-n1cc(C(=O)N2CC(C)(C)C(C)(O)C2)cn1 (centres undefined),-14%
COC(=O)[C@@H]1Cc2c([nH]c3ccccc23)[C@H]2C[C@H](NCCNC(C)=O)C[C@@H](c3ccc(C(F)(F)F)cc3)N21,-1%
Cc1nn(C)c2nc(-c3ccccn3)nc(NCC(c3ccco3)N(C)C)c12 (centres undefined),8.9µM*
COc1nc2nc(CCc3ccccc3)n(C)c2cc1Nc1ccncn1,-12%[44.1 µM]
COc1cccc(C(O)CNC(=O)C2CCN(C(=O)C3CCC3)CC2)c1 (centres undefined),-2%
COc1cccc(C(=O)N2CCC(N3C[C@H](O)C[C@H]3C(=O)NCCN3CCCC3)CC2)c1,-6%
CCN(CC)c1cc(CCC(=O)N2CCN(c3ccc(Cl)cc3)CC2)ccn1,8.9µM*
CCOc1ccccc1NC(=O)CSc1nc2c(oc3ccccc32)c(=O)n1Cc1ccco1,-28%
O=C(c1cccc2c1NCCC2)N1CCn2nc(C(O)C3CC3)cc2C1 (centres undefined),-4%
O=C(NC(C(=O)N1CCCC1)C1CCN(C(=O)c2ccc3c(c2)OCO3)CC1)c1ccc(F)cc1 (centres undefined),i
COc1cccc(CNC(=O)Cn2ccn3nc(-c4ccccc4)c(CO)c3c2=O)c1OC,i
c1cc2nsnc2cc1CN1CCCN(C2CCCC2)CC1,-23%
COCCOC1CCOC2(CCN(C(=O)c3n[nH]c4ccccc34)CC2)C1 (centres undefined),-1%
CCC1CCc2nc3sc(C(=O)Nc4ccc(F)c(Cl)c4)c(N)c3cc2C1 (centres undefined),-7%
O=C(NC1CCCCC1)c1ccc2c(c1)sc1nc(-c3ccc(F)cc3)cn12,-10%
COc1ccc(CC(=O)N2CCOC[C@H](Oc3ccccc3)C2)cc1,-15%[44.1 µM]
COC1CCOC2(CCN(C(=O)COc3ccc(F)cc3)CC2)C1 (centres undefined),-6%
SMILES,Pf Dd2 inh
Cc1cccc(CNC(=O)C2Cn3cccc3C(=O)N2Cc2ccccc2)c1 (centres undefined),-52%
CCn1cc(C(=O)N2CCN(c3ccc(F)cc3)CC2)c(=O)c2cc(S(=O)(=O)N(C)C3CCCCC3)ccc21,-8%
CCOc1ccc(S(=O)(=O)N2CCCN(C)c3ccccc32)cc1,-25%
CC(C)(C)c1ccc(-c2cc(C[C@H]3CNCC[C@H]3CC(=O)NCc3ccc(F)cc3)no2)cc1,-3%
O=C(Nc1ccc(Cl)cc1)c1cc(S(=O)(=O)N2CCc3ccccc32)ccc1F,1%
CCc1cccc2c(C(CC(=O)NCc3ccc4c(c3)OCO4)c3ccc(OC)c(OC)c3)c[nH]c12 (centres undefined),4µM*
O=C1CCN(S(=O)(=O)c2ccc3c(c2)CCC3)CCCC(c2nc(-c3cccnc3)no2)CCN1 (centres undefined),-9%
COc1ccccc1N1CCN(C(=O)C[C@@H]2CCNC[C@@H]2Cc2cc(-c3ccccc3)on2)CC1,-28%
Cc1noc2ccc(-c3ccccc3Oc3ccccc3)nc12,i
CCOc1ccc(CC(=O)N2[C@@H]3CC[C@H]2CC(NC(=O)c2cnc(C)cn2)C3)cc1 (some centres undefined),i
CCOC(=O)c1nc(Nc2ccc(C(=O)OCC(C)C)cc2)c2ccccc2n1,11µM*
CO[C@H]1C(=O)N(C(C)C)[C@H]1C1CCN(C(=O)c2cnc(C)cn2)CC1,23%
CC(C)CCN1CCC(N2CCN(S(=O)(=O)c3ccc(F)cc3F)CC2)C1=O (centres undefined),i
CCN(CC)C(=O)C[C@@H]1CCNC[C@@H]1Cc1cc(C(=O)OC)on1,30%[44.1 µM]
Cc1cnc(C2CC2)n1CCN,i
O=C(Cc1ccccc1)NCC1CN(C(=O)C2CCOCC2)CC12CN(c1ccccc1)C2 (centres undefined),-21%
Cc1noc([C@@H]2CC(F)(F)CN2C(=O)COc2ccccc2)n1,13%
COc1ccc(F)cc1S(=O)(=O)N1CCC(Oc2ccc(C(N)=O)cn2)CC1,-27%
Cc1ccc2occ(CC(=O)N(Cc3ccc(N(C)C)cc3)C3CCS(=O)(=O)C3)c2c1 (centres undefined),-25%
COCCNC(=O)c1ccc2c(c1)C1(CCN(C)C1)CN2Cc1csc(C)n1 (centres undefined),i
